Screening data: PubChem, National Center for Advancing Translational Sciences (NCATS)
DT40 TDP1 no CPT: qHTS for Inhibitors of human tyrosyl-DNA phosphodiesterase 1 (TDP1): qHTS in cells in absence of CPT | DT40 Tdp1-/- hTDP1 cells, no CPT, ATP luminescence, 48 h | Potency, µM (highest dose often 46.2 µM), hits mostly inhibitors | actives 15% (n = 420,000); note: nearly all actives have a fitted effect of over 55% in size
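No-CPT arm: Tdp1-/-;hTDP1 DT40 cells (400/well) plus compounds, incubated ≥48 hr at 37 °C. Readout CellTiter-Glo luminescence.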
DT40 TDP1 CPT: growth inhibition of DT40 Tdp1-/-;hTDP1 cells with camptothecin (screen for TDP1 inhibitors); chicken DT40 Tdp1-/-;hTDP1 cells + 20 nM CPT, ATP luminescence, 48 h; Potency, µM (doses to about 46.2 µM), usual class: inhibitors; actives 12% (n = 420,000); AID 686979; note: nearly all actives have a fitted effect of over 55% in size
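Chicken DT40 Tdp1-/- cells stably complemented with human TDP1 were seeded at 400 cells/well in medium containing 20 nM camptothecin, exposed to pin-transferred compounds, and grown at 37 °C for at least 48 hr. Viability was read as ATP luminescence.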
TGFb inhibitor: TGF-b pathway inhibition | actives 1.2% (n = 410,000) | HepG2 CAGA-GFP TGF-b/SMAD3 reporter, GFP fluorescence, 18 h; TGF-beta stimulated, 500 pg/mL final | Potency, µM (top dose mostly 46.1 µM), hits mostly inhibitors; note: nearly all actives have a fitted effect of over 65% in size
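GFP signal (ex488/em500-530) from TGF-beta-stimulated HEPG2 CAGA-GFP cells, 500 pg/mL final, 18 h at 37 degrees C in DMEM plus 1% FBS, normalized to unstimulated and DMSO-stimulated controls.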
S-ASM inh: inhibitors of human secretory acid sphingomyelinase; placental ASM, HMU-PC fluorogenic substrate, 60 min; actives 0.006% (n = 340,000); P17405; AID 504937; Potency, µM (top dose mostly 57.5 µM), usual class: inhibitors
Target sequence (P17405 47-631 limits assumed): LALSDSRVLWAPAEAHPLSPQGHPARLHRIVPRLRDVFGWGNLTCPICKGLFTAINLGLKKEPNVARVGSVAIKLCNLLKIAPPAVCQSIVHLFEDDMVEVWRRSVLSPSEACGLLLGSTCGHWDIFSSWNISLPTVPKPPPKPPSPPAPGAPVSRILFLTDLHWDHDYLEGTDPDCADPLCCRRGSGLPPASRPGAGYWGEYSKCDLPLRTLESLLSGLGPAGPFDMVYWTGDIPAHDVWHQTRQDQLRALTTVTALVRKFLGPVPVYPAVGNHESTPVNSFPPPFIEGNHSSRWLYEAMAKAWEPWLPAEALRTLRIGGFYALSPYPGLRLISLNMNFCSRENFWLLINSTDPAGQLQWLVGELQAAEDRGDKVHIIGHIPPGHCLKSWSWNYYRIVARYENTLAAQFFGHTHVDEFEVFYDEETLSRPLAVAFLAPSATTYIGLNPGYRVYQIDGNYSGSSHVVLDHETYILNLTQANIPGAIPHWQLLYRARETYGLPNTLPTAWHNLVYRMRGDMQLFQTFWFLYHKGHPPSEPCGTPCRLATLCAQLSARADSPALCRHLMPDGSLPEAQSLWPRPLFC
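Human placenta-derived ASM preincubated with compound 10 min at room temperature, then reacted with 9 uM (final) fluorogenic HMU-PC substrate for 60 min at 37 C. Stop solution raises pH to 10; fluorescence read at Ex 386/Em 447 nm.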
IL1B secr inh: inflammasome signaling inhibition, IL-1 beta readout. THP-1 LPS/ATP IL-1B secretion, AlphaLISA, 16 h; active compounds read low. actives 4.7% (n = 360,000). activity change, % at 57.5 µM; in the data active = activity change below about -50%; inconclusive = mostly about -30% to -49%
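Secreted IL-1B measured by AlphaLISA bead assay after 16 h compound exposure of THP-1 cells; compounds (final up to 57.5 uM) added 1 h before LPS (250 ng/mL) and ATP (1.25 mM) stimulation; lower signal means less secretion.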
HepG2 tox: counter-screen for TGF-b inhibitors: cytotoxicity in HepG2 cells; HepG2 CAGA-GFP viability, ATP luminescence, 18 h; actives 0.76% (n = 410,000); Potency, µM (titrated, usually from 46.1 µM), actives largely listed as cytotoxic
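HepG2 CAGA-GFP cells (1000/well, DMEM with 1% FBS) received compound, then TGF-beta at 500 pg/mL final, and were incubated 18 hours at 37 degrees C. Viability was read by CellTiter-Glo luminescence. Media-only wells were set as complete cell-killing and DMSO as no toxicity.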
Of the large screens only hits and unclear results are named; the others gave an inactive call. Sampled rows, rich in hits. Any-hit rate of the full collection: about 19%. Unless noted, calls come from the whole dose curve; as a rule, active = well fitted curve in the direction sought with a large enough effect; inconclusive = small, poorly fitted or top-dose-only effect, or another doubt; inactive = no such curve, though single readings can be large; an effect the other way counts as inactive or inconclusive.

O=C(C[C@H]1CC[C@@H](NS(=O)(=O)c2ccccc2)[C@@H](CO)O1)NCc1ccc(Cl)c(Cl)c1	DT40 TDP1 no CPT 21µM, DT40 TDP1 CPT 21µM (no result: TGFb inhibitor, S-ASM inh, HepG2 tox)
COc1ccc(NC(=O)c2ccc(-c3c(C)noc3C)c3ccoc23)cc1	DT40 TDP1 no CPT inconclusive, DT40 TDP1 CPT inconclusive (no result: S-ASM inh)
CC(=O)CCc1ccc(OCCCOc2cccc3cccnc23)cc1	DT40 TDP1 no CPT inconclusive, DT40 TDP1 CPT inconclusive
CN(c1ncnc2c1c(-c1ccccc1)cn2-c1cccc(Cl)c1)C1CCCCC1	none (no result: S-ASM inh, IL1B secr inh)
Cc1ccc(S(=O)(=O)CC(=O)c2ccccc2[N+](=O)[O-])cc1	none
Cc1ccc2[nH]c(C(=O)N3CCN(c4cccc(Cl)c4)CC3)cc2c1	none
Cn1c(SCC(=O)NNC(=O)Cc2ccccc2)nc2ccccc2c1=O	DT40 TDP1 no CPT 13µM, DT40 TDP1 CPT 21µM
COc1ccc(OCCN(C)Cc2c(O)ccc3ccccc23)cc1	IL1B secr inh inconclusive
COC(=O)c1ccc(CSc2nnc(N)s2)cc1	none
CC(C)NC(=O)[C@H](CSCc1ccccc1)N1Cc2ccccc2C1=O	none
C/C(=N\OCC(=O)OCC(=O)N(C)c1ccccc1)c1ccc2c(c1)OCO2	none
COc1ccccc1CCc1nnc(CCC(=O)N(C)Cc2ccncc2C)o1	DT40 TDP1 no CPT inconclusive
O=C(c1cc(COc2ccc3ncccc3c2)on1)N1CCCC1	DT40 TDP1 no CPT 6.5µM, DT40 TDP1 CPT 7.3µM (no result: S-ASM inh)
COCCOC1CCN(C(=O)C2CCC(=O)N(CCc3ccc(OC)cc3)C2)CC1 (stereo not given)	none
CC1CCN(C(=O)COC(=O)c2ccc(=O)n(Cc3ccccc3)n2)CC1	none
O=C(CC1SC(N2CCCC2)=NC1=O)Nc1ccc(C(=O)N2CCN(c3cccc(Cl)c3)CC2)cc1 (stereo not given)	DT40 TDP1 no CPT inconclusive, DT40 TDP1 CPT 14.6µM, IL1B secr inh -50.4
COc1cc(C(=O)NCC2(c3ccccc3)CCCC2)cc(OC)c1OC	DT40 TDP1 no CPT 15µM, DT40 TDP1 CPT 15µM
COc1cccc(NC(=O)C(C)n2c(=O)cc(C(F)(F)F)c3c(C)nn(C)c32)c1 (stereo not given)	DT40 TDP1 no CPT 18.4µM, DT40 TDP1 CPT 16.4µM (no result: S-ASM inh, IL1B secr inh)
CCOC(=O)c1cc(-c2ccco2)nc2c1c(C)nn2-c1ccccc1	none
CC(C)(C)N(Cc1ccccc1)C(=O)COC(=O)c1ccc(N2CCCC2=O)cc1	DT40 TDP1 no CPT 16µM, DT40 TDP1 CPT inconclusive
CC(C)Cn1cc(NC(=O)N2CCN(c3cccc(Cl)c3)CC2)c2ccccc2c1=O	DT40 TDP1 no CPT inconclusive, DT40 TDP1 CPT 7.31µM (no result: S-ASM inh, IL1B secr inh)
CC1CCCN(Cc2nc3c(c(=O)n(C)c(=O)n3C)n2CCCc2ccccc2)C1 (stereo not given)	DT40 TDP1 no CPT 18µM, DT40 TDP1 CPT 21µM
CCOCCCn1c(SCC(=O)Nc2oc(C)c3c(C)n[nH]c(=O)c23)nc2ccccc2c1=O	DT40 TDP1 no CPT inconclusive, DT40 TDP1 CPT 23.1µM
COc1ccc(N2CCN(C(CNC(=O)C(=O)NCCCO)c3ccco3)CC2)cc1 (stereo not given)	none
COc1ccccc1N(O)C1CC(=O)N(c2ccc(Br)cc2)C1=O (stereo not given)	DT40 TDP1 no CPT inconclusive, DT40 TDP1 CPT 18µM
Cc1ccc(N2CCN(C(=O)C3CCC(=O)N(Cc4ccc(Cl)cc4)C3)CC2)c(C)c1 (stereo not given)	DT40 TDP1 no CPT 18µM, DT40 TDP1 CPT 18µM
CC(NC(=O)c1cccs1)c1nnc(SCc2ccc(Cl)cc2Cl)n1C (stereo not given)	DT40 TDP1 no CPT 16.4µM, DT40 TDP1 CPT inconclusive
O=C(CCNC(=O)c1ccccc1Cl)NNC(=O)c1ccccc1O	DT40 TDP1 no CPT inconclusive, DT40 TDP1 CPT inconclusive
O=C(NCC(c1cccnc1)N1CCN(c2ccc(F)cc2)CC1)c1cccc(Cl)c1 (stereo not given)	DT40 TDP1 no CPT 10.3µM, DT40 TDP1 CPT 16.4µM, TGFb inhibitor inconclusive
COc1ccc(OC)c(NC(=O)CCNC(=O)N2CC(=O)Nc3ccccc32)c1	none (no result: S-ASM inh)
Cc1ccc(-n2ncc(C(=O)NC3CCN(Cc4ccccc4)CC3)c2C2CCN(C(=O)OC(C)(C)C)CC2)cc1C	DT40 TDP1 no CPT 15µM, DT40 TDP1 CPT 21µM, TGFb inhibitor inconclusive (no result: S-ASM inh, IL1B secr inh)
O=C(CSc1nnnn1-c1cccc(F)c1)NC1CC1	none
O=C(NCc1ccccc1Br)c1cnc2sc(N3CCCCCC3)nn2c1=O	DT40 TDP1 no CPT 4.11µM, DT40 TDP1 CPT 23.1µM (no result: S-ASM inh, IL1B secr inh)
O=C(c1ccc(S(=O)(=O)c2cccc(Cl)c2)c([N+](=O)[O-])c1)N1CCN(c2ccccn2)CC1	DT40 TDP1 no CPT 2.3µM, DT40 TDP1 CPT 2.6µM, TGFb inhibitor 11µM, IL1B secr inh -246
COc1ccc(Cl)cc1NC(=O)N(C)CCc1c(C)nn(C)c1C	DT40 TDP1 no CPT inconclusive (no result: S-ASM inh, IL1B secr inh)
COc1ccc([C@H]2CC(=O)C=C(c3ccnc4ccc(Cl)cc34)C2)cc1	DT40 TDP1 no CPT 9.2µM, DT40 TDP1 CPT 8.2µM, TGFb inhibitor inconclusive
